Data on one sequence can be found in PMC7862700, “An all-to-all approach to the identification of sequence-specific readers for epigenetic DNA modifications on cytosine”.

Common to all, as to assay: DAPPL (digital affinity profiling via proximity ligation, sequencing); 10 mM Tris-HCl pH 7.5, 50 mM NaCl, 1 mM DTT, 4% glycerol, room temperature, 30 min; GST-TFs on glutathione beads, 16-mer random dsDNA library, 0.1% formaldehyde crosslink after washing; high values mean tight binding
For experiment [1], the target named is T1, FLI1 (Homo sapiens, UniProt Q01543 1-452).
T1 sequence: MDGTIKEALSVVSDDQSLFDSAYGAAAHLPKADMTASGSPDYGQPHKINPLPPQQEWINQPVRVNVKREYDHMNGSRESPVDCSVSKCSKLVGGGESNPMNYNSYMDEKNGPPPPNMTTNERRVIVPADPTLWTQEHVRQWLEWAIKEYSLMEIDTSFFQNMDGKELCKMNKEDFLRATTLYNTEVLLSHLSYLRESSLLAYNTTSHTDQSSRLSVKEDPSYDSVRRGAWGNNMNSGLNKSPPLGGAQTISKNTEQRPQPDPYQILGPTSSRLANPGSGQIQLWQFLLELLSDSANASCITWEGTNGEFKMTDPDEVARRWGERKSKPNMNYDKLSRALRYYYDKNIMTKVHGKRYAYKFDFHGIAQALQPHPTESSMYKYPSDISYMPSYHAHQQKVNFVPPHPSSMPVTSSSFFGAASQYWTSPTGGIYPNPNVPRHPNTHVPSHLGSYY
Conditions: protein: recombinant; tags: N-terminal GST; dsDNA, one strand shown. In a few lines:
(§1)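 Pools of DNA-barcoded human transcription factors, expressed in yeast as GST fusions on glutathione beads and combined with a tag-only sample, were incubated with 200 nmole of a 16-mer random double-stranded DNA library. Incubation took 30 min at room temperature in Tris/NaCl/DTT/glycerol buffer and was followed by washing, 0.1% formaldehyde crosslinking, proximity ligation (BsaI/T4 ligase, 1 h, 37 °C), PCR amplification and sequencing on an Illumina NextSeq500. Binding signal is the ratio of a hexamer's read frequency for a factor to its frequency for the tag-only sample.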

In experiment [2] the target is T2, ELK1 (Homo sapiens, UniProt P19419 1-428).
T2 sequence: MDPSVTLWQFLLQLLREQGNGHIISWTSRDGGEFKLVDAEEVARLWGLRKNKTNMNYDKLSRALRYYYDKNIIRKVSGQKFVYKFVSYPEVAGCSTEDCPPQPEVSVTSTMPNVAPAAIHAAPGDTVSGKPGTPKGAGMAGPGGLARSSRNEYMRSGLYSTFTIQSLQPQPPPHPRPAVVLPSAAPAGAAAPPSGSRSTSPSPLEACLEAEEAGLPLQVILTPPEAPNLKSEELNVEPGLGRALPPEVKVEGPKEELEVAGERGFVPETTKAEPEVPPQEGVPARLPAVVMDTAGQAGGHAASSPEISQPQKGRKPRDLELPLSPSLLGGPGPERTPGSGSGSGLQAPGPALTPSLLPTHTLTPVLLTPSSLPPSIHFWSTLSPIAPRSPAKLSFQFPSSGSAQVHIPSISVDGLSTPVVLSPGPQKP
The conditions noted are these: protein: recombinant; tags: N-terminal GST; dsDNA, one strand shown. In a few lines: as §1

Experiment [3] concerns the target T3, GABPA (Homo sapiens, UniProt Q06546 1-454).
T3 sequence: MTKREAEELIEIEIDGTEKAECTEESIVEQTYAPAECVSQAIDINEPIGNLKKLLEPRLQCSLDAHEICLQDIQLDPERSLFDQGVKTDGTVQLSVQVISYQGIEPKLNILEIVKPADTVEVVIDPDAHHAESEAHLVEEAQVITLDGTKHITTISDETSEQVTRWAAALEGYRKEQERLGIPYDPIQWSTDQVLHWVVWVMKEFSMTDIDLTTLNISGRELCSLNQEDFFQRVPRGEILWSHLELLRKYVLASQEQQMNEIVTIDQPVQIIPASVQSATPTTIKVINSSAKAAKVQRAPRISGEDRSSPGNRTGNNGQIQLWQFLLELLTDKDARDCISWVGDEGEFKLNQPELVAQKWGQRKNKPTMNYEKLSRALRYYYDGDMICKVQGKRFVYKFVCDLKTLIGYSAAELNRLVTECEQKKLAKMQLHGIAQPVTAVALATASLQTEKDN
Conditions: protein: recombinant; tags: N-terminal GST; dsDNA, one strand shown. In a few lines:
as §1

The target in experiment [4] is T4, ERG (Homo sapiens, UniProt P11308 1-479).
T4 sequence: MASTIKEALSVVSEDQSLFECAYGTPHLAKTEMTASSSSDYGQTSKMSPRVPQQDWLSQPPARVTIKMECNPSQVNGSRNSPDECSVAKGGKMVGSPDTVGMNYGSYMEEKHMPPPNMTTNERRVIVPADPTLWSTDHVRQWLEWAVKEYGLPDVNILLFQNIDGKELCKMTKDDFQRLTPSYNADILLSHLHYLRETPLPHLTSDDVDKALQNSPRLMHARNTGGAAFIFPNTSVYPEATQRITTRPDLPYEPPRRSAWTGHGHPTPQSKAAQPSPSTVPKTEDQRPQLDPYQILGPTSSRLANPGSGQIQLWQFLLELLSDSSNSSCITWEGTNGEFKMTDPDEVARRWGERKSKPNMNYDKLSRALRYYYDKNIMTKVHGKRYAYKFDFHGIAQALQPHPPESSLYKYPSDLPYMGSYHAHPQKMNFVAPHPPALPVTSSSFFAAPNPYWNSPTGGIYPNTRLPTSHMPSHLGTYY
Conditions: protein: recombinant; tags: N-terminal GST; dsDNA, one strand shown. In a few lines:
as §1

Experiment [5] concerns the target ELF1 (Homo sapiens, UniProt P32519 1-619). The conditions noted are these: protein: recombinant; tags: N-terminal GST; dsDNA, one strand shown. In a few lines:
as §1

Experiment [6] addresses T5, EHF (Homo sapiens, UniProt Q9NZC4 1-300).
T5 sequence: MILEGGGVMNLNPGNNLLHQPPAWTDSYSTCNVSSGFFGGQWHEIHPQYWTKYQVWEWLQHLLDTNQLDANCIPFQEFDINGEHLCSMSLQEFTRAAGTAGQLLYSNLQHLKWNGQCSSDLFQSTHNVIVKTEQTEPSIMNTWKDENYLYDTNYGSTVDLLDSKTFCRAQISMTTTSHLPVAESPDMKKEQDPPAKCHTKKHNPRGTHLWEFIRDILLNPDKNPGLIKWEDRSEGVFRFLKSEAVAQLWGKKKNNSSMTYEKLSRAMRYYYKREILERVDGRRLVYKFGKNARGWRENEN
Conditions: protein: recombinant; tags: N-terminal GST; dsDNA, one strand shown. In a few lines: as §1

In experiment [7] the target is SPI1 (Homo sapiens, UniProt P17947 1-270). The conditions noted are these: protein: recombinant; tags: N-terminal GST; dsDNA, one strand shown. In a few lines:
as §1

The target in experiment [8] is SPIB (Homo sapiens, UniProt Q01892 1-262). Conditions: protein: recombinant; tags: N-terminal GST; dsDNA, one strand shown. In a few lines: as §1
Sequence of SPIB (Q01892 whole entry): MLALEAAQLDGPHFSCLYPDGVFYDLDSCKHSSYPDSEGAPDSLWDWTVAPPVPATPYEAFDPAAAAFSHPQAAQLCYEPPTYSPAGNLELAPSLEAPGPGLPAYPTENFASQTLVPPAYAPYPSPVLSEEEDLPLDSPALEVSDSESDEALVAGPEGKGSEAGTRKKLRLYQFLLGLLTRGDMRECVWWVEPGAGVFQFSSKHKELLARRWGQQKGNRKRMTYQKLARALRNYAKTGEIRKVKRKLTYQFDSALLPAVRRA
Experiment [9] has as its target T6, ELK3 (Homo sapiens, UniProt P41970 1-407).
T6 sequence: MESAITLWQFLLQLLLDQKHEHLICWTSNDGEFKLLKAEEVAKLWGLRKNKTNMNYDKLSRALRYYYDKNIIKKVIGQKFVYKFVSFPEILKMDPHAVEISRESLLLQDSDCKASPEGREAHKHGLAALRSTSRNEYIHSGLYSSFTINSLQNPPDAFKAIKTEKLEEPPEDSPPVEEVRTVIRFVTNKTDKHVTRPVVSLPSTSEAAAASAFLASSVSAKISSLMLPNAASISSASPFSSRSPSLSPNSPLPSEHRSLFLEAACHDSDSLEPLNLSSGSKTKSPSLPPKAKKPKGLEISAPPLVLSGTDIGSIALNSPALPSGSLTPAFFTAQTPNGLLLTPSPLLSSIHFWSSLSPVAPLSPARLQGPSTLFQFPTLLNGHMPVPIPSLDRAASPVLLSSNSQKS
The conditions noted are these: protein: recombinant; tags: N-terminal GST; dsDNA, one strand shown. In a few lines: as §1

The target of experiment [10] is T7, FEV (Homo sapiens, UniProt Q99581 1-238).
T7 sequence: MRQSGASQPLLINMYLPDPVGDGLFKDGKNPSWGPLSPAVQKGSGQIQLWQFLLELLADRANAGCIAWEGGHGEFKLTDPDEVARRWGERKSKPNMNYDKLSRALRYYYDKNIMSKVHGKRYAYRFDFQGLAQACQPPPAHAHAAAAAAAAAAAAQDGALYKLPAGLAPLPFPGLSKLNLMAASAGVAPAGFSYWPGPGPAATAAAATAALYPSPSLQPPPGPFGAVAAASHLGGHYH
Conditions: protein: recombinant; tags: N-terminal GST; dsDNA, one strand shown. In a few lines:
as §1

The target of experiment [11] is ETV5 (Homo sapiens, UniProt P41161 1-510). The conditions noted are these: protein: recombinant; tags: N-terminal GST; dsDNA, one strand shown. In a few lines:
as §1

Experiment [12] deals with HSF1 (Homo sapiens, UniProt Q00613 1-529). The conditions noted are these: protein: recombinant; tags: N-terminal GST; chain copies: 3; dsDNA, one strand shown. In a few lines:
as §1

Experiment [13] deals with T8, SPIC (Homo sapiens, UniProt Q8N5J4 1-248).
T8 sequence: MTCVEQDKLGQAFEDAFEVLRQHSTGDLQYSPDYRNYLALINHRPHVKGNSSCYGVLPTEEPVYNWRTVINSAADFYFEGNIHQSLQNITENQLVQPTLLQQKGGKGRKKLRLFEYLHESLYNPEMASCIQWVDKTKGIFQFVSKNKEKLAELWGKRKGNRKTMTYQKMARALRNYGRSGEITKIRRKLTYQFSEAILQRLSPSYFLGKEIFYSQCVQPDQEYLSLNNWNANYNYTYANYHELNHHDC
Conditions: protein: recombinant; tags: N-terminal GST; dsDNA, one strand shown. In a few lines:
as §1

Experiment [14] has as its target ELF4 (Homo sapiens, UniProt Q99607 1-663). The conditions noted are these: protein: recombinant; tags: N-terminal GST; dsDNA, one strand shown. In a few lines:
as §1

Experiment [15] addresses T9, ELK4 (Homo sapiens, UniProt P28324-2 1-405).
T9 sequence: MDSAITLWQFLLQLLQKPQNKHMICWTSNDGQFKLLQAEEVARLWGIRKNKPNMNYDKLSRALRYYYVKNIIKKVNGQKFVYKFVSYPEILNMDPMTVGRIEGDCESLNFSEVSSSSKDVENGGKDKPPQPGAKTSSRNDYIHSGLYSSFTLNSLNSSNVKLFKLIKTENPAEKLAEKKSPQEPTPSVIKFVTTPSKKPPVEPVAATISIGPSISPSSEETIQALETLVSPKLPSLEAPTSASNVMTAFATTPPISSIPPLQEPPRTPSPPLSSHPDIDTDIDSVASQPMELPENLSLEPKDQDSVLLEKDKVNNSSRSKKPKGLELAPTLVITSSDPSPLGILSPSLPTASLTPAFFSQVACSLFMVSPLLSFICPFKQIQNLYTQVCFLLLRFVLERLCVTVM
Conditions: protein: recombinant; tags: N-terminal GST; dsDNA, one strand shown. In a few lines:
as §1

In experiment [16] the target is T10, ETV2 (Homo sapiens, UniProt O00321 1-342).
T10 sequence: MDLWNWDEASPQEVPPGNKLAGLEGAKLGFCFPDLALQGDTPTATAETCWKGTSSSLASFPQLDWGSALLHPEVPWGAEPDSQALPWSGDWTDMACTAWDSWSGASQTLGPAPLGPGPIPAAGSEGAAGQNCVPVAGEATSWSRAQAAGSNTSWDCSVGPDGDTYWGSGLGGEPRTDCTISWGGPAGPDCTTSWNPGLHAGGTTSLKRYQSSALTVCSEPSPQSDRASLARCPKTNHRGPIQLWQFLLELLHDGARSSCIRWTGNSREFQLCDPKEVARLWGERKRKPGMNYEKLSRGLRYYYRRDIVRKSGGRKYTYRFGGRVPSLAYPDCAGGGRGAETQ
The conditions noted are these: protein: recombinant; tags: N-terminal GST; dsDNA, one strand shown. In a few lines:
as §1

Experiment [17] concerns the target T11, ELF3 (Homo sapiens, UniProt P78545 1-371).
T11 sequence: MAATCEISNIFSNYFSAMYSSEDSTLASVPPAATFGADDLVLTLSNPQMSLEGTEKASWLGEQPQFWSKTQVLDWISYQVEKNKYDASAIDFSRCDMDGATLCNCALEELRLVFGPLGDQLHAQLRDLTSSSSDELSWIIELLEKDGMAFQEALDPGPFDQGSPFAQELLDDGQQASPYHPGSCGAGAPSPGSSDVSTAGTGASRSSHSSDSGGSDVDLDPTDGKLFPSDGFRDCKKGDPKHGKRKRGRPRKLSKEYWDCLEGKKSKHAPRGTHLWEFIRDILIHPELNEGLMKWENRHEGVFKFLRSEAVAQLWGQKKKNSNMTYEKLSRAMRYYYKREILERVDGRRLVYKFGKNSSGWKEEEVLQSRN
Conditions: protein: recombinant; tags: N-terminal GST; dsDNA, one strand shown. In a few lines: as §1

Experiment [18] has as its target CRX (Homo sapiens, UniProt O43186 1-299). The conditions noted are these: protein: recombinant; tags: N-terminal GST; dsDNA, one strand shown. In a few lines: as §1
The target in experiment [19] is ETV1 (Homo sapiens, UniProt P50549 1-477). The conditions noted are these: protein: recombinant; tags: N-terminal GST; dsDNA, one strand shown. In a few lines:
as §1

Sequence of HSF1 (Q00613 whole entry): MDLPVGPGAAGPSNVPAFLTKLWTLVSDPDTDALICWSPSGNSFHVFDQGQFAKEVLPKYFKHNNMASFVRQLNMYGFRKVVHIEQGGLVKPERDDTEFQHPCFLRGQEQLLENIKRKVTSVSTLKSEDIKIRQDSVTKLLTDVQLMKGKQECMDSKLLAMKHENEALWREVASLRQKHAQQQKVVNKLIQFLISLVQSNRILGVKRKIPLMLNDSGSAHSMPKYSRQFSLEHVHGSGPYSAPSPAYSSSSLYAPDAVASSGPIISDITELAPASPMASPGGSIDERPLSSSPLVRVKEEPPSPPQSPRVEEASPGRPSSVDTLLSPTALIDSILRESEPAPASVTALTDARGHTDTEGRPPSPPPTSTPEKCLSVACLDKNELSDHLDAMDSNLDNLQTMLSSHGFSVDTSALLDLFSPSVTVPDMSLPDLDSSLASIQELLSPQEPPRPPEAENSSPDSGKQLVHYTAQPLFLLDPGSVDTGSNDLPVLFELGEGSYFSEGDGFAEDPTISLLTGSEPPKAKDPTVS
Sequence of CRX (O43186 whole entry): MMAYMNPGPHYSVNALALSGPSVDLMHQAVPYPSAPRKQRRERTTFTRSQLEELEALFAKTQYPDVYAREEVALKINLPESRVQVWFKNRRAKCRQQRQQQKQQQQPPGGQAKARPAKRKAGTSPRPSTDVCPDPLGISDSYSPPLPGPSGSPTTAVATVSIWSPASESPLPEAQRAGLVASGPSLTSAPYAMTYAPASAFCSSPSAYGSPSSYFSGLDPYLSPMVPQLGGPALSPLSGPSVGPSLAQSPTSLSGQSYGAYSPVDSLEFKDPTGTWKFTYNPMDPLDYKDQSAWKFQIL
Sequence of ELF4 (Q99607 whole entry): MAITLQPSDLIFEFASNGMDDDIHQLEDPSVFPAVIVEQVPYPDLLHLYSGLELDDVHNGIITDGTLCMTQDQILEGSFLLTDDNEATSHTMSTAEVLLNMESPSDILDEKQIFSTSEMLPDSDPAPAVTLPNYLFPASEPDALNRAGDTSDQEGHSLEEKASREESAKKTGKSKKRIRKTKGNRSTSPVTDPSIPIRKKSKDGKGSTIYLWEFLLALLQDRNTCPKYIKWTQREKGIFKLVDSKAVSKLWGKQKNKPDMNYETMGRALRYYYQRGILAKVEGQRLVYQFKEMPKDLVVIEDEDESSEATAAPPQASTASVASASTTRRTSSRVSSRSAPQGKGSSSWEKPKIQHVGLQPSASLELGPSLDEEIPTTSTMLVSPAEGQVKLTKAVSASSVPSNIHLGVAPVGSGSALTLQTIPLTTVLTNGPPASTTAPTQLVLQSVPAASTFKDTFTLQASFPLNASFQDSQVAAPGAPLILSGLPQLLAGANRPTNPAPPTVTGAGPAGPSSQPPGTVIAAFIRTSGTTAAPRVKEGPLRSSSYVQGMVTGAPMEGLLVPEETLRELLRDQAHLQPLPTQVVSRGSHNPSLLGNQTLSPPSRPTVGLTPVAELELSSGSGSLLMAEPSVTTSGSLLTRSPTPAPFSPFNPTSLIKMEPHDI
Sequence of ELF1 (P32519 whole entry): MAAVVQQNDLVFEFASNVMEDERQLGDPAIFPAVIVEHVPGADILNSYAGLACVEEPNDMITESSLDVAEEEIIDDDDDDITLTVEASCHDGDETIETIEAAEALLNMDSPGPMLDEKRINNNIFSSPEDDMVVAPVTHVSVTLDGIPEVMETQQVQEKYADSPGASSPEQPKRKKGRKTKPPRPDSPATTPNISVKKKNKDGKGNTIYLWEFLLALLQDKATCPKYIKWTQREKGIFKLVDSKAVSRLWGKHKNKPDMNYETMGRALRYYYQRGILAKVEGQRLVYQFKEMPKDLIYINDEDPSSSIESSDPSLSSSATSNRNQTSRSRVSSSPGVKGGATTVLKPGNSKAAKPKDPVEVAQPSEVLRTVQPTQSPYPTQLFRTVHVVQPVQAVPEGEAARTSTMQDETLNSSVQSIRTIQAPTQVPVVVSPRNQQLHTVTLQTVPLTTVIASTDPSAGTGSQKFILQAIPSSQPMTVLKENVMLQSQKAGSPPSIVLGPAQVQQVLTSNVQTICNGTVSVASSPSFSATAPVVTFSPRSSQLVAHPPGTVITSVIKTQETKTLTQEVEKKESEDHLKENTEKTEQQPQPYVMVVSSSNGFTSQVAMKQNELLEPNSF
Sequence of ETV5 (P41161 whole entry): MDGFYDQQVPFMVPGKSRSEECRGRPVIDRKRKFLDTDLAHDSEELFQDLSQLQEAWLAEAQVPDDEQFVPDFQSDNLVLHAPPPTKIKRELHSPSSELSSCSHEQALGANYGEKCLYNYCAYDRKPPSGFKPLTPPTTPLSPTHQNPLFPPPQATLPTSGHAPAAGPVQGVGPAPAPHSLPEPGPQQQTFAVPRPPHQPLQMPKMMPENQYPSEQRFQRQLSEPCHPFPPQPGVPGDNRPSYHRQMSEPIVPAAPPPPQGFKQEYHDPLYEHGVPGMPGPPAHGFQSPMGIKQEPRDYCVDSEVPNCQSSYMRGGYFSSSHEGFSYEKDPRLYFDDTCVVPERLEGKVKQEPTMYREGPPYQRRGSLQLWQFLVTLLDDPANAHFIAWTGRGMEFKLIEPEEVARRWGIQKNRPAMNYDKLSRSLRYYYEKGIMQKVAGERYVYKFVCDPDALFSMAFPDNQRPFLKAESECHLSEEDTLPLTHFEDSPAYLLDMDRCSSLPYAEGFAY
Sequence of ETV1 (P50549 whole entry): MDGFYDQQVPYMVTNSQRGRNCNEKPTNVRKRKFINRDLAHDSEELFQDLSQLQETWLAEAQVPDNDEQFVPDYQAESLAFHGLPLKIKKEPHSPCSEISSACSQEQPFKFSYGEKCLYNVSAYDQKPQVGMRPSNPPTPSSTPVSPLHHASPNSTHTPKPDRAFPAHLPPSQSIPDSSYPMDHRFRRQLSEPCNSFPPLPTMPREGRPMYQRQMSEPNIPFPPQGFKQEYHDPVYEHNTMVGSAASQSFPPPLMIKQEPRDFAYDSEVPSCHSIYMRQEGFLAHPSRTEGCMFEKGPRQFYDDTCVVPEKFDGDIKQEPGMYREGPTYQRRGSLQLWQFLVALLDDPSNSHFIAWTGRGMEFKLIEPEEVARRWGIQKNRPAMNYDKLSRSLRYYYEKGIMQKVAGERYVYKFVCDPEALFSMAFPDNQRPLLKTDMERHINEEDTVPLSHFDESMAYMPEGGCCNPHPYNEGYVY

As for GCTGTA, the binding signal is 1.02 fold enrichment (6-mer frequency, TF over GST control) in [1]; 1.04 fold enrichment (6-mer frequency, TF over GST control) in [2]; 1.15 fold enrichment (6-mer frequency, TF over GST control) in experiment [3]; 1.08 fold enrichment (6-mer frequency, TF over GST control) in [4]; 1.21 fold enrichment (6-mer frequency, TF over GST control) in experiment [5]; 1.1 fold enrichment (6-mer frequency, TF over GST control) in experiment [6]. The binding signal is 1.04 fold enrichment (6-mer frequency, TF over GST control) in experiment [7]; 1.04 fold enrichment (6-mer frequency, TF over GST control) in experiment [8]; 1.14 fold enrichment (6-mer frequency, TF over GST control) in experiment [9]; 1.15 fold enrichment (6-mer frequency, TF over GST control) in [10]; 1.06 fold enrichment (6-mer frequency, TF over GST control) in experiment [11]; 1 fold enrichment (6-mer frequency, TF over GST control) in experiment [12]. The binding signal in [13] was 1.36 fold enrichment (6-mer frequency, TF over GST control); in [14] it was 1.08 fold enrichment (6-mer frequency, TF over GST control); in experiment [15] it was 1.09 fold enrichment (6-mer frequency, TF over GST control); in [16], 1.08 fold enrichment (6-mer frequency, TF over GST control); in experiment [17], 1.07 fold enrichment (6-mer frequency, TF over GST control); in experiment [18], 1.02 fold enrichment (6-mer frequency, TF over GST control). For the same sequence, the binding signal in [19] is 1.06 fold enrichment (6-mer frequency, TF over GST control).
